# Measured values reported in the supplement of paper PMC12282887.
# ± gives the standard deviation of the averaged measurements.
# Columns and labels:
# Experiment in all cases: promoter activity interaction Z-score (Lux/OD deviation from empty-vector control); higher = stronger promoter induction by the compound
# [1] = test system: E. coli BW25113 acrABp lux reporter
# Outline: (§1)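 Wild-type E. coli BW25113 and three single-gene deletion strains, each carrying a low-copy luxCDABE promoter reporter, were grown at 37°C in 40 µl LB Lennox per well of a 384-well plate. Every compound was applied at four 1:2 dilutions in biological duplicates, and OD600 and luminescence were read every 30 min for 12 h. Integration covered 0–8 h for wild type and 1–9 h for deletion strains, and wells under 10% of the median growth value were removed. Scores are Z-transformed residuals of growth-normalised luminescence fitted against a control.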
# [2] = test system: E. coli BW25113 marRABp lux reporter
# Outline: as §1
# [3] = test system: E. coli BW25113 micFp lux reporter
# Outline: as §1
# [4] = test system: E. coli BW25113 ompFp lux reporter
# Outline: as §1
# [5] = test system: E. coli BW25113 robp lux reporter
# Outline: as §1
# [6] = test system: E. coli BW25113 soxSp lux reporter
# Outline: as §1
# [7] = test system: E. coli BW25113 tolCp lux reporter
# Outline: as §1
# [8] = 0.056 µg/ml, genetic background: wild type
# [9] = 0.056 µg/ml, genetic background: ΔmarA
# [10] = 0.056 µg/ml, genetic background: Δrob
# [11] = 0.056 µg/ml, genetic background: ΔsoxS
# [12] = 0.11 µg/ml, genetic background: wild type
# [13] = 0.11 µg/ml, genetic background: ΔmarA
# [14] = 0.11 µg/ml, genetic background: Δrob
# [15] = 0.11 µg/ml, genetic background: ΔsoxS
# [16] = 0.22 µg/ml, genetic background: wild type
# [17] = 0.22 µg/ml, genetic background: ΔmarA
# [18] = 0.22 µg/ml, genetic background: Δrob
# [19] = 0.22 µg/ml, genetic background: ΔsoxS
# [20] = 0.44 µg/ml, genetic background: wild type
# [21] = 0.44 µg/ml, genetic background: ΔmarA
# [22] = 0.44 µg/ml, genetic background: Δrob
# [23] = 0.44 µg/ml, genetic background: ΔsoxS
compound,measurement,setting,value
CN(C)[C@@H]1C(O)=C(C(N)=O)C(=O)[C@@]2(O)C(O)=C3C(=O)c4c(O)cccc4[C@@](C)(O)[C@H]3C[C@@H]12 [Tetracycline],promoter activity interaction Z-score,[1]; [8],0.26 ± 0.44
same,promoter activity interaction Z-score,[1]; [9],0.996 ± 0.81
same,promoter activity interaction Z-score,[1]; [10],-0.021 ± 0.06
same,promoter activity interaction Z-score,[1]; [11],-0.156 ± 0.057
same,promoter activity interaction Z-score,[1]; [12],0.439 ± 0.11
same,promoter activity interaction Z-score,[1]; [13],0.363 ± 1.1
same,promoter activity interaction Z-score,[1]; [14],0.655 ± 0.19
same,promoter activity interaction Z-score,[1]; [15],0.643 ± 0.026
same,promoter activity interaction Z-score,[1]; [16],1.07 ± 0.24
same,promoter activity interaction Z-score,[1]; [17],-0.35 ± 0.28
same,promoter activity interaction Z-score,[1]; [18],1.78 ± 0.42
same,promoter activity interaction Z-score,[1]; [19],1.59 ± 0.34
same,promoter activity interaction Z-score,[1]; [20],2.18 ± 0.16
same,promoter activity interaction Z-score,[1]; [21],-1.42 ± 0.33
same,promoter activity interaction Z-score,[1]; [22],5.96
same,promoter activity interaction Z-score,[1]; [23],-1.22
same,promoter activity interaction Z-score,[2]; [8],0.665 ± 0.88
same,promoter activity interaction Z-score,[2]; [9],1.07 ± 0.1
same,promoter activity interaction Z-score,[2]; [10],0.256 ± 0.36
same,promoter activity interaction Z-score,[2]; [11],0.136 ± 0.061
same,promoter activity interaction Z-score,[2]; [12],2.13 ± 0.84
same,promoter activity interaction Z-score,[2]; [13],1.76 ± 0.44
same,promoter activity interaction Z-score,[2]; [14],0.771 ± 0.16
same,promoter activity interaction Z-score,[2]; [15],1.22 ± 0.7
same,promoter activity interaction Z-score,[2]; [16],2.83 ± 0.4
same,promoter activity interaction Z-score,[2]; [17],3.06 ± 0.18
same,promoter activity interaction Z-score,[2]; [18],1.16 ± 0.43
same,promoter activity interaction Z-score,[2]; [19],2.13 ± 0.087
same,promoter activity interaction Z-score,[2]; [20],2.24 ± 1
same,promoter activity interaction Z-score,[2]; [21],0.451 ± 0.1
same,promoter activity interaction Z-score,[2]; [22],0.992 ± 0.29
same,promoter activity interaction Z-score,[2]; [23],2.56
same,promoter activity interaction Z-score,[3]; [8],1.46 ± 0.49
same,promoter activity interaction Z-score,[3]; [9],0.0522 ± 0.015
same,promoter activity interaction Z-score,[3]; [10],-0.0785 ± 0.057
same,promoter activity interaction Z-score,[3]; [11],0.373 ± 0.06
same,promoter activity interaction Z-score,[3]; [12],2.61 ± 0.64
same,promoter activity interaction Z-score,[3]; [13],0.188 ± 0.14
same,promoter activity interaction Z-score,[3]; [14],0.177 ± 0.19
same,promoter activity interaction Z-score,[3]; [15],1.44 ± 0.23
same,promoter activity interaction Z-score,[3]; [16],3.37 ± 0.62
same,promoter activity interaction Z-score,[3]; [17],0.403 ± 0.2
same,promoter activity interaction Z-score,[3]; [18],0.131 ± 0.15
same,promoter activity interaction Z-score,[3]; [19],1.86 ± 0.2
same,promoter activity interaction Z-score,[3]; [20],0.313 ± 0.3
same,promoter activity interaction Z-score,[3]; [21],0.3 ± 0.28
same,promoter activity interaction Z-score,[3]; [22],-0.128 ± 0.088
same,promoter activity interaction Z-score,[3]; [23],-0.349 ± 0.37
same,promoter activity interaction Z-score,[4]; [8],1.85 ± 1.5
same,promoter activity interaction Z-score,[4]; [9],1.72 ± 1.3
same,promoter activity interaction Z-score,[4]; [10],1.96 ± 1.3
same,promoter activity interaction Z-score,[4]; [11],0.631 ± 0.11
same,promoter activity interaction Z-score,[4]; [12],2.68 ± 1
same,promoter activity interaction Z-score,[4]; [13],2.53 ± 0.79
same,promoter activity interaction Z-score,[4]; [14],2.36 ± 0.4
same,promoter activity interaction Z-score,[4]; [15],2.15 ± 1
same,promoter activity interaction Z-score,[4]; [16],1.98 ± 0.54
same,promoter activity interaction Z-score,[4]; [17],1.86 ± 0.28
same,promoter activity interaction Z-score,[4]; [18],1.26 ± 0.07
same,promoter activity interaction Z-score,[4]; [19],2.71 ± 0.19
same,promoter activity interaction Z-score,[4]; [20],-0.73 ± 0.18
same,promoter activity interaction Z-score,[4]; [21],-1.97 ± 1.1
same,promoter activity interaction Z-score,[4]; [23],-3.24
same,promoter activity interaction Z-score,[5]; [8],0.998 ± 1.4
same,promoter activity interaction Z-score,[5]; [9],0.179 ± 0.2
same,promoter activity interaction Z-score,[5]; [10],0.105 ± 0.73
same,promoter activity interaction Z-score,[5]; [11],-0.0139 ± 0.3
same,promoter activity interaction Z-score,[5]; [12],1.13 ± 0.42
same,promoter activity interaction Z-score,[5]; [13],-0.0571 ± 0.62
same,promoter activity interaction Z-score,[5]; [14],0.458 ± 0.4
same,promoter activity interaction Z-score,[5]; [15],0.51 ± 0.84
same,promoter activity interaction Z-score,[5]; [16],-0.261 ± 0.053
same,promoter activity interaction Z-score,[5]; [17],-0.985 ± 0.35
same,promoter activity interaction Z-score,[5]; [18],0.638 ± 0.37
same,promoter activity interaction Z-score,[5]; [19],0.945 ± 1.1
same,promoter activity interaction Z-score,[5]; [20],-1.59 ± 0.88
same,promoter activity interaction Z-score,[5]; [21],-2.19 ± 0.95
same,promoter activity interaction Z-score,[5]; [23],-2.66 ± 0.43
same,promoter activity interaction Z-score,[6]; [8],0.151 ± 0.19
same,promoter activity interaction Z-score,[6]; [9],0.0648 ± 0.063
same,promoter activity interaction Z-score,[6]; [10],-0.00055 ± 0.21
same,promoter activity interaction Z-score,[6]; [11],-0.162 ± 0.37
same,promoter activity interaction Z-score,[6]; [12],0.728 ± 0.037
same,promoter activity interaction Z-score,[6]; [13],0.346 ± 0.055
same,promoter activity interaction Z-score,[6]; [14],0.252 ± 0.33
same,promoter activity interaction Z-score,[6]; [15],0.493 ± 0.026
same,promoter activity interaction Z-score,[6]; [16],1.18 ± 0.3
same,promoter activity interaction Z-score,[6]; [17],0.609 ± 0.14
same,promoter activity interaction Z-score,[6]; [18],0.598 ± 0.38
same,promoter activity interaction Z-score,[6]; [19],1.26 ± 0.17
same,promoter activity interaction Z-score,[6]; [20],1.56 ± 0.18
same,promoter activity interaction Z-score,[6]; [21],1.47 ± 0.25
same,promoter activity interaction Z-score,[6]; [22],1.46 ± 1
same,promoter activity interaction Z-score,[6]; [23],0.966 ± 0.8
same,promoter activity interaction Z-score,[7]; [8],0.446 ± 0.25
same,promoter activity interaction Z-score,[7]; [9],0.201 ± 0.44
same,promoter activity interaction Z-score,[7]; [10],0.673 ± 1.5
same,promoter activity interaction Z-score,[7]; [11],-0.654 ± 0.27
same,promoter activity interaction Z-score,[7]; [12],1.04 ± 0.64
same,promoter activity interaction Z-score,[7]; [13],0.0643 ± 0.81
same,promoter activity interaction Z-score,[7]; [14],0.925 ± 0.084
same,promoter activity interaction Z-score,[7]; [15],-0.579 ± 0.46
same,promoter activity interaction Z-score,[7]; [16],1.19 ± 1.5
same,promoter activity interaction Z-score,[7]; [17],1.09 ± 0.74
same,promoter activity interaction Z-score,[7]; [18],1.09 ± 0.63
same,promoter activity interaction Z-score,[7]; [19],0.351 ± 1.5
same,promoter activity interaction Z-score,[7]; [20],-0.0424 ± 0.045
same,promoter activity interaction Z-score,[7]; [21],1.29 ± 2
same,promoter activity interaction Z-score,[7]; [22],1.15 ± 0.23
same,promoter activity interaction Z-score,[7]; [23],0.632 ± 1.4
